Experimental data taken from PubChem BioAssay AID1159580 (chemical genetic matrix, 2015).
“And” between values parts separate entries of the source, which are not always exact repeats. Identical values can stand only once. In all, about 5,500 compounds went through this assay and about 2,000 (36%) were called active. Another 18% or so got no clear call; they are omitted. No stated cut-off is given here; in the data, active means normalized growth mostly below about 0.91 (no sharp cut-off); inconclusive means no clear call, values can overlap the other calls; inactive means mostly above about 0.92. The list shows a part of the results.

Assay: chemical genetic growth profiling, strain panel (AID 1159580);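 further: tested at 20 µM; growth read once vehicle control cultures reached saturation at 30 °C; 1 = growth at the plate median or of vehicle wells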
Conditions: growth OD
[1] = S. cerevisiae deletion strains, locus YBR021W, strain FUR4, stronger effect = lower value
[2] = S. cerevisiae deletion strains, locus YBR229C, strain ROT2, stronger effect = lower value
[3] = S. cerevisiae deletion strains, locus YCL029C, strain bik1, stronger effect = lower value
[4] = S. cerevisiae deletion strains, locus YDL035C, strain GPR1, stronger effect = lower value
[5] = S. cerevisiae deletion strains, locus YDL074C, strain BRE1, stronger effect = lower value
[6] = S. cerevisiae deletion strains, locus YDL101C, strain DUN1, stronger effect = lower value
[7] = S. cerevisiae deletion strains, locus YDL185W, strain tfp1, stronger effect = lower value
[8] = S. cerevisiae deletion strains, locus YDL192W, strain arf1, stronger effect = lower value
[9] = S. cerevisiae deletion strains, locus YDR101C, strain arx1, stronger effect = lower value
[10] = S. cerevisiae deletion strains, locus YDR150W, strain NUM1, stronger effect = lower value
[11] = S. cerevisiae deletion strains, locus YDR162C, strain NBP2, stronger effect = lower value
[12] = S. cerevisiae deletion strains, locus YDR318W, strain mcm21, stronger effect = lower value
[13] = S. cerevisiae deletion strains, locus YDR388W, stronger effect = lower value
[14] = S. cerevisiae deletion strains, locus YDR502C, strain sam2, stronger effect = lower value
[15] = S. cerevisiae deletion strains, locus YEL061C, strain CIN8, stronger effect = lower value
[16] = S. cerevisiae deletion strains, locus YER110C, stronger effect = lower value
[17] = S. cerevisiae deletion strains, locus YER155C, strain BEM2, stronger effect = lower value
[18] = S. cerevisiae deletion strains, locus YER167W, strain BCK2, stronger effect = lower value
[19] = S. cerevisiae deletion strains, locus YGL078C, strain dbp3, stronger effect = lower value
[20] = S. cerevisiae deletion strains, locus YGL086W, strain mad1, stronger effect = lower value
[21] = S. cerevisiae deletion strains, locus YGL248W, strain PDE1, stronger effect = lower value
[22] = S. cerevisiae deletion strains, locus YGR135W, strain pre9, stronger effect = lower value
[23] = S. cerevisiae deletion strains, locus YGR252W, strain gcn5, stronger effect = lower value
[24] = S. cerevisiae deletion strains, locus YHR030C, strain SLT2, stronger effect = lower value
[25] = S. cerevisiae deletion strains, locus YHR079C, strain IRE1 (second series), stronger effect = lower value
[26] = S. cerevisiae deletion strains, locus YHR094C, strain hxt1, stronger effect = lower value
[27] = S. cerevisiae deletion strains, locus YHR129C, strain ARP1, stronger effect = lower value
[28] = S. cerevisiae deletion strains, locus YHR200W, strain rpn10, stronger effect = lower value
[29] = S. cerevisiae deletion strains, locus YIL066C, strain RNR3, stronger effect = lower value
[30] = S. cerevisiae deletion strains, locus YIL073C, strain SPO22, stronger effect = lower value
[31] = S. cerevisiae deletion strains, locus YIL125W, strain kgd1, stronger effect = lower value
[32] = S. cerevisiae deletion strains, locus YIR030C, strain dcg1, stronger effect = lower value
[33] = S. cerevisiae deletion strains, locus YJL095W, strain BCK1, stronger effect = lower value
[34] = S. cerevisiae deletion strains, locus YJL134W, strain LCB3, stronger effect = lower value
[35] = S. cerevisiae deletion strains, locus YJL168C, strain set2, stronger effect = lower value
[36] = S. cerevisiae deletion strains, locus YJL187C, strain SWE1 (second series), stronger effect = lower value
[37] = S. cerevisiae deletion strains, locus YJR043C, strain POL32, stronger effect = lower value
[38] = S. cerevisiae deletion strains, locus YKL009W, strain mrt4, stronger effect = lower value
[39] = S. cerevisiae deletion strains, locus YKL068W, stronger effect = lower value
[40] = S. cerevisiae deletion strains, locus YKL085W, strain MDH1 (second series), stronger effect = lower value
[41] = S. cerevisiae deletion strains, locus YKL085W, strain MDH1, stronger effect = lower value
[42] = S. cerevisiae deletion strains, locus YKR001C, strain vps1, stronger effect = lower value
[43] = S. cerevisiae deletion strains, locus YLR039C, strain RIC1, stronger effect = lower value
[44] = S. cerevisiae deletion strains, locus YLR058C, strain SHM2, stronger effect = lower value
[45] = S. cerevisiae deletion strains, locus YLR102C, strain apc9, stronger effect = lower value
[46] = S. cerevisiae deletion strains, locus YLR262C, strain YPT6, stronger effect = lower value
[47] = S. cerevisiae deletion strains, locus YLR268W, strain sec22, stronger effect = lower value
[48] = S. cerevisiae deletion strains, locus YLR330W, strain CHS5, stronger effect = lower value
[49] = S. cerevisiae deletion strains, locus YLR342W, strain FKS1 (second series), stronger effect = lower value
[50] = S. cerevisiae deletion strains, locus YLR371W, strain rom2, stronger effect = lower value
[51] = S. cerevisiae deletion strains, locus YLR418C, strain cdc73, stronger effect = lower value
[52] = S. cerevisiae deletion strains, locus YML016C, strain PPZ1, stronger effect = lower value
[53] = S. cerevisiae deletion strains, locus YML032C, strain rad52, stronger effect = lower value
[54] = S. cerevisiae deletion strains, locus YML124C, strain tub3, stronger effect = lower value
[55] = S. cerevisiae deletion strains, locus YMR078C, strain ctf18, stronger effect = lower value
[56] = S. cerevisiae deletion strains, locus YMR223W, strain ubp8, stronger effect = lower value
[57] = S. cerevisiae deletion strains, locus YMR307W, strain GAS1, stronger effect = lower value
[58] = S. cerevisiae deletion strains, locus YNL067W, strain RPL9B, stronger effect = lower value
[59] = S. cerevisiae deletion strains, locus YNL128W, strain TEP1, stronger effect = lower value
[60] = S. cerevisiae deletion strains, locus YNL233W, strain BNI4, stronger effect = lower value
[61] = S. cerevisiae deletion strains, locus YNL250W, strain rad50, stronger effect = lower value
[62] = S. cerevisiae deletion strains, locus YNL271C, strain bni1, stronger effect = lower value
[63] = S. cerevisiae deletion strains, locus YNL298W, strain CLA4, stronger effect = lower value
[64] = S. cerevisiae deletion strains, locus YNL307C, strain MCK1, stronger effect = lower value
[65] = S. cerevisiae deletion strains, locus YNL322C, strain KRE1, stronger effect = lower value
[66] = S. cerevisiae deletion strains, locus YNR052C, strain pop2, stronger effect = lower value
[67] = S. cerevisiae deletion strains, locus YOL012C, strain htz1
[68] = S. cerevisiae deletion strains, locus YOL147C, strain pex11, stronger effect = lower value
[69] = S. cerevisiae deletion strains, locus YOR061W, strain CKA2, stronger effect = lower value
[70] = S. cerevisiae deletion strains, locus YOR069W, strain VPS5, stronger effect = lower value
[71] = S. cerevisiae deletion strains, locus YOR136W, strain idh2, stronger effect = lower value
[72] = S. cerevisiae deletion strains, locus YOR144C, strain elg1, stronger effect = lower value
[73] = S. cerevisiae deletion strains, locus YOR184W, strain ser1, stronger effect = lower value
[74] = S. cerevisiae deletion strains, locus YOR316C, strain cot1, stronger effect = lower value
[75] = S. cerevisiae deletion strains, locus YPL241C, strain CIN2, stronger effect = lower value
[76] = S. cerevisiae deletion strains, locus YPR119W, strain clb2, stronger effect = lower value
[77] = S. cerevisiae deletion strains, locus YPR141C, strain kar3, stronger effect = lower value
[78] = S. cerevisiae deletion strains, locus YPR163C, strain tif3, stronger effect = lower value
[79] = S. cerevisiae deletion strains, locus YPR167C, strain met16, stronger effect = lower value
[80] = S. cerevisiae deletion strains, strain wtn01, stronger effect = lower value
[81] = S. cerevisiae strains, strain wild type, stronger effect = lower value
[82] = S. cerevisiae deletion strains, locus YGR229C, strain SMI1, stronger effect = lower value
[83] = S. cerevisiae deletion strains, locus YNL153C, strain GIM3, stronger effect = lower value

Measured: normalized growth

COc1cc2c(cc1-c1cc3cc4ccoc4cc3oc1=O)OCO2
active: [1] 1.31 [resistant] | [17] 1.11 [resistant] | [26] 1.16 [resistant] | [38] 1.19 [resistant] | [50] 1.18 [resistant] | [57] 1.57 [resistant] | [65] 1.16 [resistant] | [74] 1.17 [resistant]
inactive: [2] 0.995 | [3] 0.965 | [4] 1.01 | [5] 1 | [6] 0.98 | [7] 0.97 | [8] 1.01 | [9] 0.981 | [10] 0.991 | [11] 0.977 | [12] 0.973 | [13] 0.965 | [14] 0.95 | [15] 1.01 | [16] 0.97 | [18] 1.02 | [19] 0.997 | [20] 1.01 | [21] 0.977 | S. cerevisiae deletion strains, locus YGR078C, strain PAC10, stronger effect = lower value 0.993 | [22] 0.993 | [23] 1.16 | [24] 0.984 and 1 | [25] 0.979 | S. cerevisiae deletion strains, locus YHR079C, strain IRE1, stronger effect = lower value 1.01 | [27] 1.01 | [28] 0.972 | [29] 0.973 | [30] 0.902 | [31] 0.984 | [32] 0.989 | [33] 0.979 and 1 | [34] 0.973 | [35] 1.01 | [36] 0.98 | [37] 1.01 | S. cerevisiae deletion strains, locus YJR066W, strain TOR1, stronger effect = lower value 0.942 | [39] 1.02 | [40] 1.05 | [41] 1.05 | [42] 1.01 | [43] 0.954 | [44] 0.973 | [45] 0.997 | S. cerevisiae deletion strains, locus YLR113W, strain HOG1, stronger effect = lower value 0.996 | [46] 1.19 | [47] 0.95 | [48] 0.983 | [49] 0.993 | [51] 0.915 | [52] 0.982 | [53] 0.983 | [54] 0.975 | [55] 0.984 | [56] 0.999 | [58] 0.968 | [59] 1.01 | S. cerevisiae deletion strains, locus YNL183C, strain NPR1, stronger effect = lower value 0.925 | [60] 1 | [61] 0.975 | [62] 0.991 | [63] 1 | [64] 0.944 | [66] 1.03 | [67] 1.22 | [68] 0.992 | [69] 0.971 | [70] 0.977 | [71] 0.987 | [72] 0.981 | [73] 0.907 | S. cerevisiae deletion strains, locus YOR231W, strain MKK1, stronger effect = lower value 1.07 | [75] 0.984 | S. cerevisiae deletion strains, locus YPL256C, strain CLN2, stronger effect = lower value 1.01 | [76] 0.966 | [77] 1.02 | [78] 0.969 | [79] 0.995 | [80] 0.972 | [81] 1.01

COc1cc2c(cc1/C=C/C(=O)c1cc(OC)c(OC)cc1OC)OCO2
inactive: [1] 1.14 | [2] 0.968 | [3] 1.02 | [4] 1 | [5] 1.05 | [6] 0.994 | S. cerevisiae deletion strains, locus YDL134C, strain PPH21, stronger effect = lower value 1.01 | [7] 1 | [8] 1.01 | [9] 0.998 | [10] 1.02 | [11] 0.974 | [12] 1.01 | [13] 1.02 | [14] 1.02 | [15] 1 | [16] 1.02 | [17] 1.02 | [18] 1.03 | [19] 0.997 | [20] 1.01 | [21] 0.996 | [22] 1.01 | [82] 1.01 | [23] 1.08 | [24] 1.02 | [25] 1 | [26] 1.01 | [27] 1.02 | [28] 1.02 | [29] 1.01 | [30] 1.06 | [31] 1.03 | [32] 1.01 | [33] 1 | [34] 1.01 | [35] 1.01 | [36] 1 | [37] 1.02 | [38] 1.02 | [39] 1 | [40] 1 | [41] 1 | S. cerevisiae deletion strains, locus YKL190W, strain CNB1, stronger effect = lower value 0.994 | [42] 1.02 | [43] 0.994 | [44] 0.998 | [45] 1.02 | [46] 1.01 | [47] 1.02 | [48] 1.02 | [49] 1.06 | [50] 1.02 | [51] 1.04 | [52] 1.01 | [53] 1.02 | [54] 0.995 | [55] 1.03 | [56] 1.01 | S. cerevisiae deletion strains, locus YMR263W, strain SAP30, stronger effect = lower value 1 | [57] 1.21 | [58] 0.998 | [59] 0.996 | [83] 0.983 | [60] 1.02 | [61] 1.01 | [62] 1.01 | [63] 1.02 | [64] 1.03 | [65] 1.01 | [66] 1.01 | S. cerevisiae deletion strains, locus YOL006C, strain TOP1, stronger effect = lower value 1.27 | [67] 1.18 | [68] 1.01 | [69] 0.975 | [70] 1.01 | [71] 1.02 | [72] 1 | [73] 0.993 | [74] 1.04 | S. cerevisiae deletion strains, locus YPL055C, strain LGE1, stronger effect = lower value 1.05 | [76] 1.01 | [77] 1.01 | [78] 1.01 | [79] 1.01 | [80] 1.01 | [81] 1.01

CCCCN1CCC(COC(=O)c2cc(Cl)c(N)c3c2OCCO3)CC1
inactive: S. cerevisiae deletion strains, locus YAL013W, strain DEP1, stronger effect = lower value 0.976 | S. cerevisiae deletion strains, locus YAL040C, strain CLN3, stronger effect = lower value 0.973 | S. cerevisiae deletion strains, locus YCL061C, strain MRC1 (second series), stronger effect = lower value 0.987 | [10] 0.997 | S. cerevisiae deletion strains, locus YDR363W, strain ESC2, stronger effect = lower value 0.968 | S. cerevisiae deletion strains, locus YER002W, strain NOP16, stronger effect = lower value 0.987 | [82] 0.966 | [57] 0.989 | [59] 0.991 | [83] 0.996 | S. cerevisiae deletion strains, locus YNL175C, strain NOP13, stronger effect = lower value 1 | S. cerevisiae deletion strains, locus YNL197C, strain WHI3, stronger effect = lower value 0.991 | S. cerevisiae deletion strains, locus YNL224C, strain SQS1, stronger effect = lower value 1.01 | [65] 0.982 | S. cerevisiae deletion strains, locus YOR083W, strain WHI5 (second series), stronger effect = lower value 0.989 | [75] 0.993
